Source: article PMC11995724, “Antibiotic target discovery by integrated phenotypic and activity-based profiling of electrophilic fragments” (Cell chemical biology, 2025)
Among all 3,200 compounds or so, about 110 (3.4%) showed an effect of 50% or more. Only a selection was taken, and strong results are over-represented in it overall.

System: T1, V. cholerae SAD30
T1 construct: SAD30
Parameters: species or system S. aureus MSSA476 (TSB) or V. cholerae SAD30 (LB); 384-well bacterial growth screen at 25 uM, OD600 relative to DMSO control
Conditions: relative growth, OD600, LB; 25 µM; inhibitor

Row | Compound | % of control remaining [%]
1 | Cc1ccccc1N1C(=O)CSC1=C(C#N)C(=O)N1CCCCC1 [8-B12, 2-[3-(2-methylphenyl)-4-oxo-1,3-thiazolidin-2-ylidene]-3-oxo-3-(piperidin-1-yl)propanenitrile] | 78.1101
2 | O=C(CCl)NC1CC(=O)N(c2cccc(C(F)(F)F)c2)C1 (stereo not drawn) [5-E09, 2-chloro-N-{5-oxo-1-[3-(trifluoromethyl)phenyl]pyrrolidin-3-yl}acetamide] | 100.2
3 | CC(Cl)C(=O)N1CCN(Cc2cc(=O)n3ccsc3n2)CC1 (centres unmarked) [6-P17, 7-{[4-(2-chloropropanoyl)piperazin-1-yl]methyl}-5H-[1,3]thiazolo[3,2-a]pyrimidin-5-one] | 97.5258
4 | Cc1cc(C(=O)CCl)c(C)n1-c1ccc(Cl)cc1 [10-H18, 2-chloro-1-[1-(4-chlorophenyl)-2,5-dimethyl-1H-pyrrol-3-yl]ethan-1-one] | 103.331
5 | CC1(C)C(=O)Nc2ccc(C(=O)CCl)cc21 [10-N21, 5-(2-chloroacetyl)-3,3-dimethyl-2,3-dihydro-1H-indol-2-one] | 35.0672
6 | CC(Cl)C(=O)NCc1cc(-c2ccccc2)on1 (centres unmarked) [7-A13, 2-chloro-N-[(5-phenyl-1,2-oxazol-3-yl)methyl]propanamide] | 82.868
7 | CC(C)(C)c1ccc(CC(=O)CCl)cc1 [10-G19, 1-(4-tert-butylphenyl)-3-chloropropan-2-one] | 116.579
8 | COc1ccc(C=C(C#N)C(=O)Nc2c(C)cccc2C)cc1OC [8-A17, 2-cyano-3-(3,4-dimethoxyphenyl)-N-(2,6-dimethylphenyl)prop-2-enamide] | 86.6757
9 | O=C1C=CC(=O)N1c1ccc(F)c(Cl)c1 [10-D15, 1-(3-chloro-4-fluorophenyl)-2,5-dihydro-1H-pyrrole-2,5-dione] | 25.716
10 | O=C1C=CC(=O)N1CCc1ccccc1F [10-G03, 1-[2-(2-fluorophenyl)ethyl]-2,5-dihydro-1H-pyrrole-2,5-dione] | 22.2872
11 | N#CC(=Cc1cccc(Oc2ccccc2)c1)C(=O)N1CCCC1 [9-F06, 3-(3-phenoxyphenyl)-2-(pyrrolidine-1-carbonyl)prop-2-enenitrile] | 85.724
12 | CC(Cl)C(=O)c1ccc(F)c(F)c1 (stereo not drawn) [10-A17, 2-chloro-1-(3,4-difluorophenyl)propan-1-one] | 103.955
13 | O=C(CCl)NCCOc1cccc(F)c1 [6-G03, 2-chloro-N-[2-(3-fluorophenoxy)ethyl]acetamide] | 108.75
14 | N#Cc1cc([N+](=O)[O-])ccc1NC(=O)CCl [4-O09, 2-chloro-N-(2-cyano-4-nitrophenyl)acetamide] | 91.611
15 | Cc1cc(C(=O)CCl)c(C)n1-c1cccc(Cl)c1 [10-N18, 2-chloro-1-[1-(3-chlorophenyl)-2,5-dimethyl-1H-pyrrol-3-yl]ethan-1-one] | 92.4216
16 | CC(Cl)C(=O)Nc1ccc(SC(F)F)cc1 (centres unmarked) [4-L09, 2-chloro-N-{4-[(difluoromethyl)sulfanyl]phenyl}propanamide] | 88.1604
17 | CN(c1ccc(C(=O)CCl)cc1)S(C)(=O)=O [10-F19, N-[4-(2-chloroacetyl)phenyl]-N-methylmethanesulfonamide] | 14.0269
18 | CS(=O)(=O)Nc1ccc(C(=O)CCl)cc1 [10-D19, N-[4-(2-chloroacetyl)phenyl]methanesulfonamide] | 31.3267

Row | Compound | % of control remaining [%]
19 | C=CC(=O)N1CCCC(CS(=O)(=O)NC)C1 (centres unmarked) [2-E18, N-methyl-1-[1-(prop-2-enoyl)piperidin-3-yl]methanesulfonamide] | 95.4453
20 | O=C(CCl)c1ccc(O)cc1O [10-C14, 2-chloro-1-(2,4-dihydroxyphenyl)ethan-1-one] | 100.682
21 | CC(Cl)C(=O)Nc1ccccc1C#N (stereo not drawn) [6-A11, 2-chloro-N-(2-cyanophenyl)propanamide] | 96.0091
22 | N#CC(=Cc1cc([N+](=O)[O-])ccc1Cl)C(N)=O [8-F21, 3-(2-chloro-5-nitrophenyl)-2-cyanoprop-2-enamide] | 76.0707
23 | Cc1ccc(S(=O)(=O)NC2CN(C(=O)CCl)C2)cc1 [5-E07, N-[1-(2-chloroacetyl)azetidin-3-yl]-4-methylbenzene-1-sulfonamide] | 95.6604
24 | CC(NC(=O)C(C#N)=Cc1ccco1)c1cccc(-n2cccn2)c1 (centres unmarked) [9-J04, 2-cyano-3-(furan-2-yl)-N-{1-[3-(1H-pyrazol-1-yl)phenyl]ethyl}prop-2-enamide] | 81.5092
25 | COc1ccc(NC(=O)C(C#N)=Cc2cnc3c(C)cccn23)cc1 [9-L03, 2-cyano-N-(4-methoxyphenyl)-3-{8-methylimidazo[1,2-a]pyridin-3-yl}prop-2-enamide] | 95.7852
26 | N#Cc1ccc(N2C(=O)C=CC2=O)cc1 [10-B09, 4-(2,5-dioxo-2,5-dihydro-1H-pyrrol-1-yl)benzonitrile] | 24.9367
27 | C=CC(=O)NCc1cn([C@@H]2COC[C@H]2OC)nn1 [1-J17, N-({1-[(3R,4S)-4-methoxyoxolan-3-yl]-1H-1,2,3-triazol-4-yl}methyl)prop-2-enamide] | 85.0523
28 | O=C(CCl)N(Cc1nc(C2CCCCCC2)no1)C1CC1 [7-B16, 2-chloro-N-[(3-cycloheptyl-1,2,4-oxadiazol-5-yl)methyl]-N-cyclopropylacetamide] | 80.2247
29 | COc1cccc(NC(=O)C(C#N)=Cc2ccc(O)cc2)c1 [8-O17, 2-cyano-3-(4-hydroxyphenyl)-N-(3-methoxyphenyl)prop-2-enamide] | 71.584
30 | CC(=O)NCCc1cc(C(=O)CCl)ccc1F [10-O05, N-{2-[5-(2-chloroacetyl)-2-fluorophenyl]ethyl}acetamide] | 118.138
31 | Cc1nc2n(n1)CCN(C(=O)C(C)Cl)C2 (stereo not drawn) [5-A04, 2-chloro-1-{2-methyl-5H,6H,7H,8H-[1,2,4]triazolo[1,5-a]pyrazin-7-yl}propan-1-one] | 108.438
32 | C=CC(=O)N1CCOCC1c1cc(F)cc(F)c1 (centres unmarked) [2-O16, 1-[3-(3,5-difluorophenyl)morpholin-4-yl]prop-2-en-1-one] | 92.203
33 | Cc1n[nH]c(C)c1C=C(C#N)C(=O)Nc1ccc(SC(F)F)cc1 [8-E08, 2-cyano-N-{4-[(difluoromethyl)sulfanyl]phenyl}-3-(3,5-dimethyl-1H-pyrazol-4-yl)prop-2-enamide] | 75.2549
34 | C=CC(=O)NCCn1nc(C)cc1C [3-M13, N-[2-(3,5-dimethyl-1H-pyrazol-1-yl)ethyl]prop-2-enamide] | 97.7357
35 | Cc1ccc(NC(=O)CCl)cc1[N+](=O)[O-] [4-M13, 2-chloro-N-(4-methyl-3-nitrophenyl)acetamide] | 93.6813
